The sample as a whole holds a higher share of hits than the screen did.
STK33 inh – inhibitors of human STK33 kinase; Q9BYT3; ADP-Glo luminescence, MBP substrate; inhibition, % at 12.5 µM; actives 0.44% (n = 27,000); in the data active = inhibition above about 20%
Target sequence (Q9BYT3 whole entry, looked up): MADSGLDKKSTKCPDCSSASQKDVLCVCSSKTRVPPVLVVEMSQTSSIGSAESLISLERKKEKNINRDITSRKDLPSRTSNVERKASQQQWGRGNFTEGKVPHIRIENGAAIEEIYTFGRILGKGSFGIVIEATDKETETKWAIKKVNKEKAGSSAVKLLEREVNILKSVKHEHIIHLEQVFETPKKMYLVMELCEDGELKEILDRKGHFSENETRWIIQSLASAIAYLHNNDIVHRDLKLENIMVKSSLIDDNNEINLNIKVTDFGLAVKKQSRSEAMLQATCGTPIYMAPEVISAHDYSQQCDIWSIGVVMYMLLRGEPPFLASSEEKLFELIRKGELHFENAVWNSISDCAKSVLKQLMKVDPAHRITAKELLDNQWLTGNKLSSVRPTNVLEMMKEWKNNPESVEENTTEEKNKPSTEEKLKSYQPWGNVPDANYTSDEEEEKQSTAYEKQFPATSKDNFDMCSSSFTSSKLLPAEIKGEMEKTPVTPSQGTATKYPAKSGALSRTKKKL
NOMO-1 viab – STK33 inhibitor candidate reducing NOMO-1 cell viability; inhibition, % (test concentration not listed); actives 7.5% (n = 37,000); NOMO-1 AML viability, CellTiter-Glo luminescence, 72 h; in the data active = inhibition above about 80%
PD-1 reversal – activators reversing PD-1 mediated T-cell inhibition; primary human CD4 T cells, PD-L1 beads, CellTiter-Glo 96 h; activation, % (concentration not given with the values); 29,000 tested, under 10 active; call rule not given here;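 note: 0% = median vehicle wells and 100% = positive control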
* = called active by the depositor; ? = inconclusive; . = not tested or not shown.

SMILES	STK33 inh	NOMO-1 viab	PD-1 reversal
COc1ccc(C(=O)c2ccccc2)cc1	.	-14.3	-0.7
C[C@H](CO)N1C[C@H](C)[C@H](CN(C)Cc2ccc(C(=O)Nc3ccccc3N)cc2)Oc2ccc(NS(=O)(=O)c3ccc(F)cc3)cc2CC1=O	.	140.0*	-2.3
C[C@@H]1CN([C@H](C)CO)C(=O)Cc2cc(NC(=O)Cn3cnnn3)ccc2O[C@H]1CN(C)S(=O)(=O)c1cccs1	0.1	7.2	1.1
O=C(COc1ccc(I)cc1)Nc1cccc(-c2nnc(-c3ccco3)o2)c1	7.7	46.6	-0.3
CNc1cc2ncnc(Nc3cccc(Br)c3)c2cc1N	3.0	96.6*	6.2
Cc1ccc(S(=O)(=O)Nc2ccc3c(c2)C(=O)N([C@@H](C)CO)C[C@@H](C)[C@H](CN(C)S(C)(=O)=O)O3)cc1	0.5	5.6	2.1
Cc1cc(C)c(NC(=O)CSc2nnc(-c3ccncc3)n2C)c(C)c1	-5.7	-3.6	1.2
C[C@@H]1CN([C@H](C)CO)C(=O)c2cccc(NS(=O)(=O)c3ccccc3)c2O[C@@H]1CN(C)Cc1ccc(C(=O)Nc2ccccc2N)cc1	.	128.0*	-1.1
C[C@@H]1CN([C@H](C)CO)C(=O)Cc2cc(NC(=O)Nc3ccccc3)ccc2O[C@H]1CN(C)CC1CCCCC1	-3.7	?	2.0
C[C@H]1CN([C@@H](C)CO)C(=O)c2cc(NC(=O)C3CCCCC3)ccc2O[C@H]1CN(C)Cc1ccc(C(=O)Nc2ccccc2N)cc1	.	110.4*	-3.5
CC(C)NC(=O)Nc1cccc2c1O[C@@H](CN(C)Cc1ccc(Cl)c(Cl)c1)[C@@H](C)CN([C@H](C)CO)C2=O	.	40.6	0.4
C[C@H]1CN([C@@H](C)CO)C(=O)c2cccc(NC(=O)C3CC3)c2O[C@@H]1CN(C)Cc1ccc(Oc2ccccc2)cc1	.	74.8	.
C[C@@H]1CCCCO[C@@H](CN(C)C(=O)Nc2ccc(C(F)(F)F)cc2)[C@@H](C)CN([C@H](C)CO)C(=O)c2cc(NS(=O)(=O)c3ccc(F)cc3)ccc2O1	2.0	110.0*	-8.0
Fc1cccc(Cl)c1CSC1=NCCN1	.	136.0*	-0.7
COc1ccc(S(=O)(=O)Nc2ccc3c(c2)CC(=O)N([C@@H](C)CO)C[C@H](C)[C@@H](CN(C)Cc2ccc(Cl)c(Cl)c2)O3)cc1	.	88.2*	3.6
O=C(COc1ccc(C(=O)Nc2ccccc2Cl)cc1)Nc1cc(Cl)cc(Cl)c1	3.5	16.1	-0.3
C[C@@H]1CN([C@H](C)CO)C(=O)Cc2cc(N(C)C)ccc2O[C@H]1CN(C)Cc1ccc(-c2ccccc2)cc1	-0.3	32.3	-6.5
COc1ccc(NC(=O)Nc2ccc3c(c2)CC(=O)N([C@H](C)CO)C[C@@H](C)[C@H](CN(C)S(=O)(=O)c2ccc(Cl)cc2)O3)cc1	1.0	-3.5	.
C[C@@H]1CN([C@@H](C)CO)C(=O)c2cccc(NC(=O)Nc3ccc(F)cc3)c2O[C@@H]1CN(C)S(=O)(=O)c1ccccc1	.	70.7	0.0
Cc1cccc(NC(=O)Cn2cnc3sc(-c4ccccc4)cc3c2=O)c1	4.3	12.9	1.5
C[C@@H]1CN([C@H](C)CO)C(=O)c2cccc(NC(=O)Nc3ccc(C(F)(F)F)cc3)c2O[C@@H]1CN(C)S(=O)(=O)c1cccs1	.	100.9*	.
COc1ccc(S(=O)(=O)N(C)C[C@@H]2Oc3c(NC(=O)Nc4ccc(C(F)(F)F)cc4)cccc3C(=O)N([C@@H](C)CO)C[C@@H]2C)cc1	.	93.4*	-1.4
Cc1noc(C)c1S(=O)(=O)Nc1ccc2c(c1)CC(=O)N([C@H](C)CO)C[C@H](C)[C@H](CN(C)Cc1ccc(C(=O)Nc3ccccc3N)cc1)O2	.	141.9*	-5.3
C[C@@H]1CN([C@@H](C)CO)C(=O)c2cccc(NC(=O)C3CCCCC3)c2O[C@@H]1CN(C)Cc1ccc(C(F)(F)F)cc1	.	?	-3.3
O=C(CSc1nc(O)cc(=O)[nH]1)Nc1ccc(Br)cc1	-2.2	6.4	.
SMILES	STK33 inh	NOMO-1 viab	PD-1 reversal
CCCCCCC/C=C/C(=O)CCc1ccc(O)c(OC)c1	-7.6	116.4*	-0.3
NC(=O)OCC(O)COc1ccc(Cl)cc1 (stereo not given)	-0.8	20.4	.
Cc1ccc(S(=O)(=O)N(C)C[C@H]2Oc3c(NC(=O)Nc4ccc(C(F)(F)F)cc4)cccc3C(=O)N([C@@H](C)CO)C[C@H]2C)cc1	.	118.8*	-7.4
C[C@@H]1CN([C@@H](C)CO)C(=O)Cc2cc(NS(=O)(=O)c3ccccc3)ccc2O[C@@H]1CN(C)S(=O)(=O)c1ccc(Cl)cc1	-2.6	32.8	-3.3
C[C@H](CO)N1C[C@H](C)[C@H](CN(C)Cc2ccc(C(=O)Nc3ccccc3N)cc2)Oc2ccc(NC(=O)Nc3ccc(C(F)(F)F)cc3)cc2CC1=O	.	139.8*	-3.3
CN(C)c1nc2ccccc2c(=O)s1	.	4.2	0.9
COc1ccc(NC(=O)Nc2cccc3c2O[C@@H](CN(C)Cc2ccccc2)[C@H](C)CN([C@@H](C)CO)C3=O)cc1	.	93.1*	-4.1
C[C@H]1CN([C@@H](C)CO)C(=O)c2cccc(NC(=O)Nc3ccccc3)c2O[C@H]1CN(C)CC1CCCCC1	.	2.3	.
C[C@@H]1CCCCO[C@H](CN(C)S(=O)(=O)c2ccc(Cl)cc2)[C@@H](C)CN([C@H](C)CO)C(=O)c2cc(NC(=O)Nc3ccc(C(F)(F)F)cc3)ccc2O1	1.1	98.5*	-5.2
C[C@H]1CN([C@@H](C)CO)C(=O)c2cccc(N(C)C)c2O[C@H]1CN(C)S(C)(=O)=O	.	5.0	.
Cc1ccc(S(=O)(=O)Nc2ccc3c(c2)C(=O)N([C@@H](C)CO)C[C@@H](C)[C@H](CN(C)C)O3)cc1	.	-1.3	1.4
CC(C)OC(=O)n1c(=S)oc2ccccc21	.	9.9	1.6
COc1ccc(S(=O)(=O)Nc2ccc3c(c2)C(=O)N([C@H](C)CO)C[C@H](C)[C@H](CN(C)S(=O)(=O)c2ccc(Cl)cc2)OCCCC[C@@H](C)O3)cc1	3.6	107.2*	-7.1
O=C(O)c1cc(O)c2c(c1)C(=O)c1cc(O)cc(O)c1C2=O	4.2	-10.0	.
COc1ccc(S(=O)(=O)N(C)C[C@@H]2Oc3ccc(NC(=O)CCN4CCOCC4)cc3CC(=O)N([C@H](C)CO)C[C@@H]2C)cc1	-4.4	11.7	0.2
C[C@@H]1CN([C@H](C)CO)C(=O)Cc2cc(NS(=O)(=O)c3cccs3)ccc2O[C@H]1CN(C)Cc1ccccc1	-0.1	20.1	.
C[C@@H]1CN([C@H](C)CO)C(=O)Cc2cc(NC(=O)Nc3ccc(F)cc3)ccc2O[C@H]1CN(C)Cc1ccc(C(=O)Nc2ccccc2N)cc1	.	15.3	-0.2
C[C@@H]1CN([C@H](C)CO)C(=O)Cc2cc(NS(=O)(=O)c3ccc(Cl)cc3)ccc2O[C@@H]1CN(C)S(=O)(=O)c1cn(C)cn1	2.3	22.7	1.5
COc1ccc(C(=O)COC(=O)CN2C(=O)C3CC=CCC3C2=O)cc1 (stereo not given)	-1.1	30.9	0.9
C[C@@H]1CN([C@H](C)CO)C(=O)c2cccc(NC(=O)c3ccncc3)c2O[C@H]1CN(C)Cc1ccc(C(=O)Nc2ccccc2N)cc1	.	35.4	-0.5
O=C(COc1ccccc1[N+](=O)[O-])Nc1ccc2nn(-c3ccc(F)cc3)nc2c1	1.9	4.0	-1.3
O=C1CC(SCc2ccc(Cl)cc2)C(=O)N1c1ccc(Br)cc1 (stereo not given)	.	12.2	0.1
c1ccc(-c2oc3ncnc(NCCN4CCOCC4)c3c2-c2ccccc2)cc1	2.5	39.3	-4.3
O=C(/C=C/Sc1ccc(Cl)cc1)c1ccccc1	.	122.6*	-6.1
C[C@@H]1CN([C@H](C)CO)C(=O)Cc2cc(NC(=O)Nc3ccc(C(F)(F)F)cc3)ccc2O[C@@H]1CN(C)S(=O)(=O)c1ccc(Cl)cc1	-2.7	15.5	0.1
C[C@H](CO)N1C[C@H](C)[C@H](CN(C)CC2CC2)Oc2ccc(NC(=O)CCCCCC(=O)Nc3ccccc3N)cc2C1=O	.	50.5	-0.1
CS(=O)(=O)N(CC(=O)Nc1cc(Cl)ccc1Cl)c1cccc([N+](=O)[O-])c1	-0.6	-0.6	-0.3
Cc1nc(-c2c(C(F)(F)F)oc3cc(O)ccc3c2=O)cs1	.	33.6	-0.4

Source: PubChem BioAssay (Broad Institute)
